Measurements reported in PubChem BioAssay (NCI).
This is part of a sample that, as a whole, favours compounds with a hit. Of some 83,000 tested, about 20% had one in any assay.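 The endpoint reported here, percent growth, reads 100 for growth as untreated, 0 for no net growth and -100 for all cells dead.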 Activity calls are given as the source filed them. Rule for the calls: active = growth percent below 10; inactive = the rest.

Columns and labels:
Experiment in all cases: NCI-60 one-dose screen, 48 h (100 = growth as untreated, 0 = no growth, -100 = all killed)
Details in all cases: 10 µM unless noted
SK-MEL-2 melanoma = tested on: SK-MEL-2 melanoma
EKVX NSCLC = tested on: EKVX NSCLC
SN12C renal = tested on: SN12C renal
UO-31 renal = tested on: UO-31 renal
TK-10 renal = tested on: TK-10 renal
ACHN renal = tested on: ACHN renal
A498 renal = tested on: A498 renal
CCRF-CEM leukemia = tested on: CCRF-CEM leukemia
MOLT-4 leukemia = tested on: MOLT-4 leukemia
SR leukemia = tested on: SR leukemia
RPMI-8226 leukemia = tested on: RPMI-8226 leukemia
OVCAR-8 ovarian = tested on: OVCAR-8 ovarian
OVCAR-5 ovarian = tested on: OVCAR-5 ovarian
OVCAR-4 ovarian = tested on: OVCAR-4 ovarian
SK-OV-3 ovarian = tested on: SK-OV-3 ovarian
IGROV1 ovarian = tested on: IGROV1 ovarian
OVCAR-3 ovarian = tested on: OVCAR-3 ovarian
HS 578T breast = tested on: HS 578T breast
NCI/ADR-RES ovarian = tested on: NCI/ADR-RES ovarian
T-47D breast = tested on: T-47D breast

Measured: growth

O=C(O)c1cn(C2CC2)c2cc(N3CCN(C(=O)CSc4nnc(-c5ccc(Cl)cc5)n4-c4ccccc4)CC3)c(F)cc2c1=O
inactive: SK-MEL-2 melanoma 104% | EKVX NSCLC 111% | SN12C renal 102% | UO-31 renal 84.7% | TK-10 renal 99.4% | ACHN renal 108% | A498 renal 67.8% | CCRF-CEM leukemia 84.3% | MOLT-4 leukemia 103% | SR leukemia 89.9% | RPMI-8226 leukemia 102% | OVCAR-8 ovarian 102% | OVCAR-5 ovarian 121% | OVCAR-4 ovarian 110% | SK-OV-3 ovarian 79.8% | IGROV1 ovarian 107% | OVCAR-3 ovarian 110% | HS 578T breast 101% | NCI/ADR-RES ovarian 104% | T-47D breast 77.9%

COC(=O)/C=C1\SC(=Nc2ccc(F)cc2)N(CCc2c[nH]c3ccccc23)C1=O
inactive: SK-MEL-2 melanoma 102% | EKVX NSCLC 92.6% | SN12C renal 103% | UO-31 renal 81% | TK-10 renal 106% | ACHN renal 103% | A498 renal 110% | CCRF-CEM leukemia 68.2% | MOLT-4 leukemia 76.4% | SR leukemia 85.5% | RPMI-8226 leukemia 93.8% | OVCAR-8 ovarian 87.5% | OVCAR-5 ovarian 110% | OVCAR-4 ovarian 106% | SK-OV-3 ovarian 102% | IGROV1 ovarian 98.5% | OVCAR-3 ovarian 104% | HS 578T breast 108% | NCI/ADR-RES ovarian 95.8% | T-47D breast 91.3%

Cc1cc(Cl)cc(CN(Cc2ccccc2)Cc2c(O)ccc3ccccc23)c1O
inactive: SK-MEL-2 melanoma 91% | EKVX NSCLC 99% | SN12C renal 83.5% | UO-31 renal 62.2% | TK-10 renal 110% | ACHN renal 102% | A498 renal 76.6% | CCRF-CEM leukemia 99.2% | MOLT-4 leukemia 104% | SR leukemia 92.9% | RPMI-8226 leukemia 87.4% | OVCAR-8 ovarian 98.5% | OVCAR-5 ovarian 116% | OVCAR-4 ovarian 105% | SK-OV-3 ovarian 97.2% | IGROV1 ovarian 94.7% | OVCAR-3 ovarian 91.7% | HS 578T breast 102% | NCI/ADR-RES ovarian 96.5% | T-47D breast 89.5%

CCCCc1n(Cc2ccc3ccccc3c2)c2ccccc2[n+]1Cc1ccc2ccccc2c1
inactive: NCI/ADR-RES ovarian 63.2%
active: SK-MEL-2 melanoma -73.5% | EKVX NSCLC -84.6% | SN12C renal -92.3% | UO-31 renal -90.3% | TK-10 renal -87.1% | ACHN renal -91.4% | A498 renal -92.7% | CCRF-CEM leukemia -48.2% | MOLT-4 leukemia -60.9% | SR leukemia -54.1% | RPMI-8226 leukemia -37.9% | OVCAR-8 ovarian -76.7% | OVCAR-5 ovarian -94.1% | OVCAR-4 ovarian -90.7% | SK-OV-3 ovarian -65.5% | IGROV1 ovarian -80.1% | OVCAR-3 ovarian -87.8% | HS 578T breast -61.5% | T-47D breast -62.1%

Cn1c2c(c3ccc(-c4ccn[nH]4)cc3c1=O)C(=O)c1ccccc1-2
active: SN12C renal 7.3% | ACHN renal -8.82% | CCRF-CEM leukemia 2.31% | MOLT-4 leukemia -1.45% | SR leukemia 1.32% | RPMI-8226 leukemia -11.6%
inactive: SK-MEL-2 melanoma 118% | EKVX NSCLC 20.2% | UO-31 renal 19.2% | TK-10 renal 71.6% | A498 renal 60% | OVCAR-8 ovarian 29.4% | OVCAR-5 ovarian 86% | OVCAR-4 ovarian 74% | SK-OV-3 ovarian 74.2% | IGROV1 ovarian 45.6% | OVCAR-3 ovarian 60.3% | HS 578T breast 85.8% | NCI/ADR-RES ovarian 53.2% | T-47D breast 32.2%

COC(=O)/C=C1\SC(=Nc2cccc(OC)c2)N(CCc2c[nH]c3ccccc23)C1=O
active: MOLT-4 leukemia 2.83%
inactive: SK-MEL-2 melanoma 60.8% | EKVX NSCLC 76.1% | SN12C renal 64.4% | UO-31 renal 76.3% | TK-10 renal 89.3% | ACHN renal 78.4% | A498 renal 90.1% | CCRF-CEM leukemia 24.7% | SR leukemia 12% | RPMI-8226 leukemia 19.6% | OVCAR-8 ovarian 52.3% | OVCAR-5 ovarian 96% | OVCAR-4 ovarian 69.7% | SK-OV-3 ovarian 72.4% | IGROV1 ovarian 71.7% | OVCAR-3 ovarian 57% | HS 578T breast 81% | NCI/ADR-RES ovarian 62.9% | T-47D breast 46.1%

CC(=O)c1ccc(NC(=O)CSc2nnc(-c3cc(-c4ccc(Cl)cc4)nc4ccccc34)o2)cc1
inactive: SK-MEL-2 melanoma 87.3% | EKVX NSCLC 97.3% | SN12C renal 37.9% | UO-31 renal 86.6% | TK-10 renal 83.7% | ACHN renal 89.8% | A498 renal 105% | CCRF-CEM leukemia 60.8% | MOLT-4 leukemia 66.6% | RPMI-8226 leukemia 25.5% | OVCAR-8 ovarian 82% | OVCAR-5 ovarian 96.7% | OVCAR-4 ovarian 71.1% | SK-OV-3 ovarian 90.1% | IGROV1 ovarian 92.7% | OVCAR-3 ovarian 107% | HS 578T breast 110% | NCI/ADR-RES ovarian 83.2% | T-47D breast 79.1%
active: SR leukemia 0.55%

COC(=O)/C=C/c1cc(OC(C)=O)c2c(c1)C(C(=O)OC)C(c1ccc(OC(C)=O)c(OC(C)=O)c1)O2 (stereo not given)
active: A498 renal 3.78% | CCRF-CEM leukemia 9.72% | SR leukemia 8.61% | OVCAR-8 ovarian -12.5% | OVCAR-3 ovarian 3.01% | NCI/ADR-RES ovarian 6.1%
inactive: SK-MEL-2 melanoma 25% | EKVX NSCLC 44.4% | SN12C renal 23.6% | UO-31 renal 35.2% | TK-10 renal 44.7% | ACHN renal 34.4% | MOLT-4 leukemia 15.3% | RPMI-8226 leukemia 11.1% | OVCAR-5 ovarian 50.5% | OVCAR-4 ovarian 49.5% | SK-OV-3 ovarian 18.8% | IGROV1 ovarian 20.1% | HS 578T breast 41.1% | T-47D breast 49.3%

O=C1C(Cl)=C(Nc2ccc3c(c2NC2=C(Cl)C(=O)c4ccccc4C2=O)C(=O)c2ccccc2C3=O)C(=O)c2ccccc21
active: SN12C renal 4.99% | MOLT-4 leukemia 8.53% | OVCAR-5 ovarian 3.29% | OVCAR-4 ovarian -12% | IGROV1 ovarian 6.05% | OVCAR-3 ovarian -2.06% | NCI/ADR-RES ovarian 7.89%
inactive: SK-MEL-2 melanoma 40.8% | EKVX NSCLC 34.5% | UO-31 renal 23.1% | TK-10 renal 77.3% | ACHN renal 29.2% | A498 renal 50.5% | CCRF-CEM leukemia 17.8% | SR leukemia 13.3% | RPMI-8226 leukemia 28.1% | OVCAR-8 ovarian 22.3% | SK-OV-3 ovarian 90.3% | HS 578T breast 42.2% | T-47D breast 10.5%

C[C@H]1[C@H](C)CC[C@]2(C(=O)OCCCC[P+](c3ccccc3)(c3ccccc3)c3ccccc3)CC[C@]3(C)C(=CC[C@@H]4[C@@]5(C)CC[C@H](OC(=O)C(Cl)Cl)C(C)(C)[C@@H]5CC[C@]43C)[C@H]12
active: SK-MEL-2 melanoma -63.8% | EKVX NSCLC -35.4% | SN12C renal -81% | UO-31 renal -93.9% | TK-10 renal -76.8% | ACHN renal -79.6% | A498 renal -82% | CCRF-CEM leukemia -16.6% | MOLT-4 leukemia -49.8% | SR leukemia -49.4% | RPMI-8226 leukemia -53.3% | OVCAR-8 ovarian -36.8% | OVCAR-5 ovarian -52.2% | OVCAR-4 ovarian -12.1% | SK-OV-3 ovarian -15.5% | IGROV1 ovarian -51.8% | OVCAR-3 ovarian -88.8% | HS 578T breast -20.1% | T-47D breast -23.8%
inactive: NCI/ADR-RES ovarian 36.8%

CN(C)C1=NCCN1
inactive: SK-MEL-2 melanoma 81.5% | EKVX NSCLC 103% | SN12C renal 104% | UO-31 renal 96.2% | TK-10 renal 93.6% | ACHN renal 111% | A498 renal 107% | CCRF-CEM leukemia 90.2% | MOLT-4 leukemia 92.6% | SR leukemia 108% | RPMI-8226 leukemia 95.2% | OVCAR-8 ovarian 104% | OVCAR-5 ovarian 104% | OVCAR-4 ovarian 114% | SK-OV-3 ovarian 109% | IGROV1 ovarian 104% | OVCAR-3 ovarian 104% | HS 578T breast 106% | NCI/ADR-RES ovarian 106% | T-47D breast 110%

COc1cc(C)ccc1Oc1nc(Nc2ccc(N3CCOCC3)cc2)ncc1N=Cc1cc(C(F)(F)F)cc(C(F)(F)F)c1
inactive: SK-MEL-2 melanoma 70.2% | EKVX NSCLC 81.7% | SN12C renal 80.3% | UO-31 renal 47.6% | TK-10 renal 81.6% | ACHN renal 56.3% | A498 renal 58.8% | CCRF-CEM leukemia 82% | MOLT-4 leukemia 44.7% | SR leukemia 49.7% | RPMI-8226 leukemia 69.7% | OVCAR-8 ovarian 63% | OVCAR-5 ovarian 75.7% | OVCAR-4 ovarian 71% | SK-OV-3 ovarian 43.3% | IGROV1 ovarian 33.4% | OVCAR-3 ovarian 76.5% | HS 578T breast 61.9% | NCI/ADR-RES ovarian 69.9% | T-47D breast 57.7%

COc1ccc2c(c1)OC13Oc4cc(OC)ccc4C=C1CCCCC3=C2
inactive: SK-MEL-2 melanoma 80.2% | EKVX NSCLC 88.8% | SN12C renal 93.6% | UO-31 renal 84.7% | TK-10 renal 86.8% | ACHN renal 104% | A498 renal 98.2% | CCRF-CEM leukemia 80.9% | MOLT-4 leukemia 80.6% | SR leukemia 99% | RPMI-8226 leukemia 97.8% | OVCAR-8 ovarian 92.5% | OVCAR-5 ovarian 104% | OVCAR-4 ovarian 104% | SK-OV-3 ovarian 80.8% | IGROV1 ovarian 99.3% | OVCAR-3 ovarian 108% | HS 578T breast 99.4% | NCI/ADR-RES ovarian 96.9% | T-47D breast 67.6%

O=C(CSC(=S)N1CCCCC1)Nc1ccccc1
inactive: SK-MEL-2 melanoma 92.1% | EKVX NSCLC 106% | SN12C renal 106% | UO-31 renal 86.5% | TK-10 renal 85.8% | ACHN renal 98.8% | A498 renal 99.5% | CCRF-CEM leukemia 89.9% | MOLT-4 leukemia 86.5% | SR leukemia 87.1% | RPMI-8226 leukemia 84.6% | OVCAR-8 ovarian 99.4% | OVCAR-5 ovarian 106% | OVCAR-4 ovarian 109% | SK-OV-3 ovarian 106% | IGROV1 ovarian 103% | OVCAR-3 ovarian 107% | HS 578T breast 106% | NCI/ADR-RES ovarian 102% | T-47D breast 81.7%

O=C(CCCCCCCCC(=O)Nc1cccc(C2=NCCN2)c1)Nc1cccc(C2=NCCN2)c1
inactive: SK-MEL-2 melanoma 99.8% | EKVX NSCLC 105% | SN12C renal 81.6% | UO-31 renal 96.3% | TK-10 renal 92.4% | ACHN renal 112% | A498 renal 93.5% | CCRF-CEM leukemia 98% | MOLT-4 leukemia 89.4% | SR leukemia 65.5% | RPMI-8226 leukemia 78.6% | OVCAR-8 ovarian 107% | OVCAR-5 ovarian 109% | OVCAR-4 ovarian 102% | SK-OV-3 ovarian 113% | IGROV1 ovarian 104% | OVCAR-3 ovarian 112% | HS 578T breast 113% | NCI/ADR-RES ovarian 104% | T-47D breast 81%
